Pf growth 48h – inhibits P. falciparum growth in the first generation, 48 h; P. falciparum luciferase growth in erythrocytes, 48 h; Potency, µM (titrated, usually from 28.7 µM), hits mostly inhibitors; 5.9% of 310,000 active; AID 504832
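Luminescence readout; reporter = integrated firefly luciferase in P. falciparum. RBC culture at 2% hematocrit, 0.1% parasitemia final, 37 C/5% CO2; decreased signal taken as growth inhibition.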
CHX counter – counter-screen hit for Shiga toxin inhibitors, cycloheximide | cell reporter, cycloheximide protein synthesis inhibition counterscreen | max response, % | 12% of 300,000 active | AID 2314; in the data active = max response mostly above about 13%, no sharp cut-off; inactive = mostly below about 14%; also: read at 38.3 µM for the half of the compounds with a filed dose
Shiga toxin inh – blocks Shiga toxin action in Vero cells; Vero cells, Shiga toxin protein synthesis inhibition reporter; inhibition, % at 38.7 µM; 9.2% of 290,000 active; AID 2315; in the data active = inhibition mostly above about 28%, no sharp cut-off; inactive = mostly below about 43%
LmPK inhibitor – LmPK (Leishmania mexicana) enzyme inhibition. 0.37% of 290,000 active. AID 1721. Potency, µM (doses to about 57.5 µM), hits mostly inhibitors. Q27686. purified LmPK, Kinase-Glo ATP luminescence, 1 h
Target sequence (Q27686 whole entry, looked up): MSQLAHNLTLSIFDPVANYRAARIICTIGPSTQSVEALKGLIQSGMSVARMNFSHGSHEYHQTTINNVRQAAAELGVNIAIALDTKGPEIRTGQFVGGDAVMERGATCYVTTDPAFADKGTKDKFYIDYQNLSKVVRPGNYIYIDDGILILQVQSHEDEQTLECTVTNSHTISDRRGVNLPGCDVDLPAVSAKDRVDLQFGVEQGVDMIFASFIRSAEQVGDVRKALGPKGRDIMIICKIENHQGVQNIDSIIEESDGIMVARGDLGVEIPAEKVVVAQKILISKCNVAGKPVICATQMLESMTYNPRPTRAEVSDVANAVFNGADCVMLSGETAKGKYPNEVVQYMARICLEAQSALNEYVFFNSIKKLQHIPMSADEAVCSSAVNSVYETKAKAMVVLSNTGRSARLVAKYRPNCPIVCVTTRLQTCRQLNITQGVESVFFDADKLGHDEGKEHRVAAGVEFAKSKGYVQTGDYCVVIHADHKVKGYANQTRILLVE
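Purified LmPK (0.1 nM) with 0.5 mM PEP and 0.1 mM ADP in imidazole buffer pH 7.2 with MgCl2/KCl, 1 h at room temperature. ATP formed was read by luciferase luminescence and normalized to no-enzyme and uninhibited controls.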
Pf growth 96h – P. falciparum growth inhibition at 96 hour, primary screen for plastid delayed-death inhibitors | P. falciparum luciferase reporter growth, 96 h | Potency, µM (highest dose often 28.7 µM), actives largely listed as inhibitors | 6.9% of 320,000 active | AID 504834
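Luminescence readout: decreased luciferase signal marks inhibited growth of reporter-expressing P. falciparum in infected red cells (2% hematocrit, 0.05% parasitemia final), exposed to compound two generations (96 h, 37 C, 5% CO2).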
Numbers stand for hits; . = inactive; ? = inconclusive; / = no result given; + = active, no number. Hits are enriched below; roughly 22% of the tested compounds scored in any of these assays. Unless noted, calls follow the shape of the dose curve; as a rule, active = well fitted inhibition curve with a large enough effect; inconclusive = small, poorly fitted or top-dose-only effect, or another doubt; inactive = no such curve, though single readings can be large or run the other way.

SMILES | Pf growth 48h | CHX counter | Shiga toxin inh | LmPK inhibitor | Pf growth 96h
CCOc1ccccc1NC(=O)CCS(=O)(=O)c1cccc2nonc12 | . | . | . | . | ?
CSc1ccccc1OCc1cc(C(=O)N(Cc2nccn2C)C(C)C)no1 | . | 28.5 | . | . | .
Cc1ccc(C2CC2c2n[nH]c(=S)n2-c2cccc(Cl)c2)cc1 (stereo not given) | . | . | . | ? | .
O=C(CCc1ccc(S(=O)(=O)N2CCOCC2)cc1)Nc1ccc(N2CCOCC2)cc1 | ? | . | . | . | ?
COc1ccccc1N1CCN(C2CCCCC2NS(=O)(=O)c2ccccc2)CC1 (stereo not given) | ? | . | . | . | .
CCCCC(CC)CNC(=O)c1ccc2c(=O)n(CCOC)c(=O)[nH]c2c1 (stereo not given) | / | . | . | / | /
Cc1ccc2cccc(OCCCOc3ccccc3F)c2n1 | . | 25 | / | . | .
O=C(Nc1ccncc1)Nc1ccccc1Cl | ? | 24 | 49 | . | ?
CCC(=O)NC1=C(Cl)C(=O)C(NC(=O)CC)=C(Cl)C1=O | 7.38µM | 14.0 | . | ? | 4.65µM
CCc1ccc2c(c1)cc(CN(C(=S)Nc1ccccc1C)C1CC1)c1nnnn12 | 3.3µM | . | . | . | ?
CC1CN(C(=O)CSc2nnc(-c3ccc(Cl)cc3)n2C)CC(C)O1 (stereo not given) | . | 20 | . | . | .
Cn1cc(Br)c(C(=O)NC2C3CC4CC(C3)CC2C4)n1 (stereo not given) | . | . | . | . | .
CCOC(=O)C1=C(c2ccccc2)NC(SCC(=O)Nc2cccc(C)c2)=C(C#N)C1c1ccco1 (stereo not given) | 9.3µM | . | . | . | .
CCCCCOc1ccc(CN2CCOCC2)cc1Cl | . | 41 | 102 | . | /
O=[N+]([O-])c1ccccc1Nc1cccnc1 | . | / | / | / | .
COc1cc(OC)c(C(=O)Nc2cccc3ccccc23)cc1OC | . | 20.8 | / | . | .
O=C(Nc1nc2ccc(S(=O)(=O)N3CCCCC3)cc2s1)c1cccnc1 | / | . | . | . | ?
O=C(NCCc1cccs1)C(c1ccccc1)c1ccccc1 | . | . | . | . | 11.7µM
CC(=O)Nc1ccc2nc(NC(=O)C(Cl)(Cl)Cl)sc2c1 | . | . | . | . | ?
O=Cc1cnc(N2CCCCC2)s1 | . | . | . | . | .
Cc1nc(NC(=O)C2CC2)sc1C(=O)Nc1ccccc1 | . | . | . | . | ?
CCC(=O)N1CCc2cc(Br)cc(S(=O)(=O)N3CCCC(C(=O)NC(C)(C)C)C3)c21 (stereo not given) | 1.2µM | . | . | . | ?
CCC(C)NCCCOc1cc(Cl)ccc1Cl (stereo not given) | / | . | . | . | .
Nc1ccccc1C#CCCCCO | . | . | . | . | .
CNS(=O)(=O)c1ccc2nc(NC(=O)c3ccc(N4C(=O)CCC4=O)cc3)sc2c1 | ? | . | . | ? | 3.7µM
SMILES | Pf growth 48h | CHX counter | Shiga toxin inh | LmPK inhibitor | Pf growth 96h
COc1ccc(CN(C)C(=O)c2[nH]c(C)c(C(C)=O)c2C)cc1F | . | . | . | . | .
COc1ccc(CNS(=O)(=O)c2cc(CN3C(=O)c4cccnc4C3=O)ccc2OC)cc1 | . | . | . | . | 15µM
CCOc1ccc(NC(=O)C(c2ccccn2)N(C(=O)CCl)c2ccc(OCC)cc2)cc1 (stereo not given) | . | 49 | + | . | .
Cc1ccc(F)cc1-c1ccc(C(=O)N=C(N)N)o1 | / | 32 | 60 | / | /
Cc1ccc2nc(-c3ccc(NS(=O)(=O)c4ccc(F)c(F)c4)cc3)sc2c1 | . | 64 | 96 | . | .
Cc1cc(C)c(C(=O)/C=C/c2cccc3ccccc23)c(=O)[nH]1 | ? | . | . | . | ?
Cc1ccc(C(=O)NNC(=O)C2CCCN(c3ncccn3)C2)cc1 (stereo not given) | . | . | . | . | ?
O=C(/C=C/c1ccco1)Nc1cccc2cccnc12 | . | 61 | 119 | . | .
CC(=O)Oc1ccc(C(=O)Nc2cc(NC(=O)c3ccc(OC(C)=O)cc3)cc(C(=O)NC(C)(C)C)c2)cc1 | ? | . | . | . | 2.62µM
O=C1CCCC2=C1C(c1ccccc1)CC(=O)N2c1ccc(F)cc1F (stereo not given) | ? | . | . | . | .
O=C(Cn1ncc2c1-c1ccccc1OC2)N1CCN(Cc2ccc3c(c2)OCO3)CC1 | / | . | . | . | 4.7µM
Fc1ccccc1OCC1CCCN(Cc2nc(CC3CC3)no2)C1 (stereo not given) | . | . | . | . | ?
COC(=O)c1c(/N=C/N(C)C)sc2c1CCN(c1ncc(C(F)(F)F)cc1Cl)C2 | ? | 27.8 | . | . | .

Bioassay records: PubChem, National Center for Advancing Translational Sciences (NCATS)
